# Assay results: PubChem BioAssay (EPA / NIEHS)
# “And” between values parts separate entries of the source, which are not always exact repeats. Equal entries are not always repeated. Results filed as inconclusive are left out. The source holds several records for some structures; these can differ, active in one and inactive in another. The source made the active and inactive calls. The calls were made as follows, unless noted: active = hit-call score of the fitted dose curve at least 0.9, where 1 is the maximum; inactive = score below 0.9.
# Key:
# [1] = system: Thyroperoxidase (TPO), gene 54314; assay: CCTE_Simmons_AUR_rTPO: CCTE's Amplex UltraRed Assay for Thyroperoxidase (TPO) Inhibition, Simmons Lab (AID 2283662; active = hit-call score of the fitted dose curve at least 0.9, where 1 is the maximum;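 as to AC50: potency for loss of signal meaning inhibition of peroxidase activity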)
# Outline: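 Rat thyroid microsomal TPO + 25 uM AUR in 200 mM K phosphate; cpd 5 nM–87.5 uM [final], 8 conc, 0.5% DMSO; 300 uM H2O2 starts rxn; 37C dark 30 min; endpoint FI 544/590 nm; n=3.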
# [2] = CCTE_Simmons_CellTiterGLO_HEK293T: Viability Assessment in CCTE's Assays for Thyroperoxidase (TPO) Inhibition, Simmons Lab (AID 2283665; active = hit-call score of the fitted dose curve at least 0.9, where 1 is the maximum;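 as to AC50: cells exposed to compound for 24 h before readout; actives reduce ATP signal below DMSO vehicle meaning cytotoxicity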)
# Outline: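 ATP depletion measured in HEK293T cells after 24 h dosing (8 concentrations, 5 nM–87.5 uM final; DMSO 0.5%) using CellTiter-Glo luminescence; curves fit for loss of signal against DMSO baseline.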
# [3] = CCTE_Padilla_ZF_144hpf_TERATOSCORE: (Legacy) CCTE's 144 Hour Post-fertilization zebrafish Assay Teratoscore, Padilla Lab (AID 2283679);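 as to AC50: zebrafish embryos with chorions exposed by immersion from 6-8 hpf to 5 dpf with daily renewal; teratogenicity score from eye scoring of death hatching and malformations at 144 hpf; higher score means more developmental defects relative to DMSO baseline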
# Outline: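 Larvae scored by eye at 144 hpf for death, hatching and malformations after a day in clean Hanks'. Before that, daily-renewed exposure at 80 uM (0.4% DMSO, 26C) from roughly 6-8 hpf through 5 dpf, 4 embryos per chemical.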
# [4] = read-out: solute carrier (SLC10A1), SLC10A1 (gene 6554); assay: LTEA_HepaRG_SLC10A1: Life Technologies and Expression Analysis (LTEA) Assay for solute carrier (SLC10A1) using HepaRG (AID 2283657); conditions: mRNA level, 48 h; actives raise or lower the signal
# Outline: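 SLC10A1 transcript measured by TaqMan qRT-PCR, housekeeping-normalised, after 48 h chemical treatment of human HepaRG cells. Eight concentrations (half-log, max 100 uM, 0.5% DMSO vehicle) in duplicate; fitted bidirectionally against DMSO baseline.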
# [5] = read-out: matrix metalloproteinase-1 (MMP1), MMP1 (gene 4312); assay: LTEA_HepaRG_MMP1: Life Technologies and Expression Analysis (LTEA) Assay for matrix metalloproteinase-1 (MMP1) using HepaRG (AID 2283658); conditions: mRNA level, 48 h; actives raise or lower the signal
# Outline: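 Differentiated HepaRG cells, plated 48 h then switched to serum-free induction medium, were exposed in duplicate for 48 h to eight half-log concentrations up to 100 uM in 0.5% DMSO; MMP1 mRNA measured by qRT-PCR, normalized to ACTB, GAPDH, POLR2A.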
# [6] = read-out: Cytochrome P450 (CYP24A1_1), CYP24A1 (gene 1591); assay: LTEA_HepaRG_CYP24A1_1: Life Technologies and Expression Analysis (LTEA) Assay for Cytochrome P450 (CYP24A1_1) using HepaRG (AID 2283671); conditions: mRNA level, 48 h; actives raise or lower the signal
# Outline: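 Differentiated human HepaRG cells were exposed in duplicate for 48 h in serum-free induction medium to eight concentrations (top 100 uM, half-log steps, 0.5% DMSO). CYP24A1 mRNA was quantified by TaqMan qRT-PCR, normalized to ACTB, GAPDH and POLR2A, and fitted bidirectionally versus DMSO.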
# [7] = CEETOX_H295R_MTT_cell_viability: Viability Assessment in the CeeTox HT-H295R MTT Assay (AID 2283718);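 as to AC50: curve fitted both ways so AC50 may mark viability loss or gain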
# Outline: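 MTT reduction (0.5 mg/ml, 4 h at 37 C; absorbance at 570 and 650 nm) gave viability as background-corrected percent change versus controls. H295R cells had 48 h forskolin (10 uM) prestimulation, then 48 h chemical exposure at 0.1% DMSO.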
# [8] = STM_H9_OrnithineISnorm_perc: Stemina devTOX quickPredict H9 human embryonic stem cell (hESC)-based Assay for Ornithine (ORN) Metabolite Biomarker, Normalized (AID 2283712);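 also: ornithine released into spent medium during last day measured by mass spectrometry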
# Outline: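 Metabolite endpoint from spent media of pluripotent H9 cells treated 72 h with daily re-feeding; ornithine measured by UPLC-HRMS against its 13C spike-in and referenced to the median 0.1% DMSO vehicle response.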
# [9] = STM_H9_CystineISnorm_perc: Stemina devTOX quickPredict H9 human embryonic stem cell (hESC)-based Assay for Cystine (CYSS) Metabolite Biomarker, Normalized (AID 2283713)
# Outline: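 Normalized cystine level in conditioned medium from the final 24h of a 72h treatment of pluripotent H9 cells (daily media and compound renewal). Quantified by UPLC-HRMS with C13-labeled internal standard; scaled to median of 0.1% DMSO vehicle wells.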
# [10] = STM_H9_OrnCyssISnorm_ratio: Stemina devTOX quickPredict H9 human embryonic stem cell (hESC)-based Assay for Ornithine (ORN):Cystine (CYSS) Ratio (AID 2283714; active = hit-call score of the fitted dose curve at least 0.9, where 1 is the maximum)
# Outline: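 Ratio of internal-standard-normalized ornithine to cystine, measured by UPLC-HRMS in spent media from the last 24 h. H9 cells kept pluripotent, dosed 72 h with daily media and compound renewal; DMSO 0.1% serves as baseline.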
compound,measurement,setting,value
CCCCCCCCc1ccc(O)cc1,AC50,[1],6.82 µM (active)
same,AC50,[2],22.6 µM (active)
same,AC50,[3],5.21 µM (active)
Oc1cccc2cccnc12,outcome,[4],inactive
same,outcome,[5],inactive
same,AC50,[1],18.4 µM (active) and 15.9 µM (active)
same,AC50,[2],15.8 µM (active) and 53.8 µM (active)
same,outcome,[6],inactive
same,AC50,[3],4.78 µM (active)
NNC(=S)NN,AC50,[1],0.205 µM (active)
same,outcome,[2],inactive
same,outcome,[7],inactive
CCOP(=S)(OCC)SCSP(=S)(OCC)OCC,AC50,[1],9.6 µM (active)
same,AC50,[2],46.6 µM (active)
same,AC50,[3],5.5 µM (active)
same,outcome,[7],inactive
CC(C)(C)c1cc(O)ccc1O,AC50,[1],1.84 µM (active) [middle of 5 runs]
same,AC50,[2],85.6 µM (active) and 25.9 µM (active) and 27.6 µM (active)
same,outcome,[2],inactive
same,AC50,[3],14.4 µM (active)
same,outcome,[8],inactive
same,outcome,[9],inactive
same,outcome,[10],inactive
CC(C)(c1ccc(OCC2CO2)cc1)c1ccc(OCC2CO2)cc1 (centres undefined),AC50,[1],43.5 µM (active)
same,AC50,[2],83.7 µM (active)
same,outcome,[10],inactive
Cc1ccc2ccccc2c1C,AC50,[1],34.3 µM (active)
same,AC50,[2],17.4 µM (active)
O=C(O)C(F)(F)C(F)(F)C(F)(F)C(F)(F)C(F)(F)C(F)(F)C(F)(F)C(F)(F)C(F)(F)C(F)(F)F,AC50,[4],47.8 µM (active)
same,outcome,[5],inactive
same,outcome,[6],inactive
same,AC50,[3],8.02 µM (active)
O=C(O)C(F)(F)C(F)(F)C(F)(F)C(F)(F)C(F)(F)C(F)(F)F,AC50,[1],16.5 µM (active)
same,outcome,[1],inactive
CCC(C)(C)c1ccc(O)c(C(C)(C)CC)c1,AC50,[1],4.15 µM (active)
same,AC50,[2],0.847 µM (active)
same,AC50,[3],4.87 µM (active) and 4.82 µM (active)
Clc1ccc(COC(Cn2ccnc2)c2ccc(Cl)cc2Cl)cc1 (centres undefined),AC50,[1],43.8 µM (active)
same,AC50,[2],22.4 µM (active)
NC(=O)O,outcome,[4],inactive
same,outcome,[5],inactive
same,outcome,[6],inactive
same,outcome,[3],inactive
CC(C)(C)CC(C)(C)c1ccc(O)cc1,AC50,[1],11.6 µM (active)
same,AC50,[2],9.53 µM (active)
same,AC50,[3],4.55 µM (active)
CCOP(=S)(OCC)Oc1nc(Cl)c(Cl)cc1Cl,AC50,[1],10.4 µM (active)
same,AC50,[2],17.9 µM (active)
same,AC50,[3],4.72 µM (active)
same,AC50,[7],93.2 µM (active)
O=C(O)C(Cl)(Cl)Cl,outcome,[1],inactive
same,outcome,[2],inactive
same,outcome,[3],inactive
same,outcome,[8],inactive
same,outcome,[9],inactive
CCCCCCCCSC(=O)Oc1cc(Cl)nnc1-c1ccccc1,AC50,[1],43.8 µM (active)
same,outcome,[2],inactive
CC1(C)Cc2cccc(O)c2O1,AC50,[1],12.2 µM (active)
Cc1ccc(N)cc1Cl,AC50,[1],0.0109 µM (active)
same,AC50,[2],18.4 µM (active)
O=C(Nc1ccc2[nH]ccc2c1)c1cc2cc(F)ccc2n1Cc1cccc(F)c1,AC50,[1],1.62 µM (active)
same,AC50,[2],0.753 µM (active)
same,AC50,[8],3.5 µM (active)
same,AC50,[9],1.27 µM (active)
same,AC50,[10],1.28 µM (active)
same,outcome,[7],inactive
CC(C)(c1ccccc1)c1ccc(O)c(C(C)(C)c2ccccc2)c1,AC50,[1],19.6 µM (active)
same,AC50,[2],5.35 µM (active)
same,AC50,[3],4.58 µM (active)
ClC1(Cl)C2(Cl)C3(Cl)C4(Cl)C(Cl)(Cl)C5(Cl)C3(Cl)C1(Cl)C5(Cl)C24Cl (centres undefined),AC50,[4],1.22 µM (active)
same,outcome,[5],inactive
same,outcome,[6],inactive
same,outcome,[8],inactive
same,outcome,[9],inactive
same,AC50,[10],0.346 µM (active)
COP(=S)(OC)Oc1ccc(Sc2ccc(OP(=S)(OC)OC)cc2)cc1,AC50,[1],11.6 µM (active)
COP(=O)(OC)O/C(=C\Cl)c1cc(Cl)c(Cl)cc1Cl,AC50,[1],48.3 µM (active)
same,AC50,[2],25 µM (active)
same,outcome,[7],inactive
CCOC(=O)Nc1cccc(OC(=O)Nc2ccccc2)c1,AC50,[1],1.38 µM (active)
same,AC50,[2],16.6 µM (active)
Cc1ccccc1N,AC50,[1],2.19 µM (active) and 2.51 µM (active)
same,outcome,[2],inactive
CC12CC1(C)C(=O)N(c1cc(Cl)cc(Cl)c1)C2=O (centres undefined),outcome,[1],inactive
same,outcome,[2],inactive
same,outcome,[3],inactive
same,AC50,[8],61 µM (active)
same,AC50,[9],50 µM (active)
same,AC50,[10],50 µM (active)
same,outcome,[7],inactive
Clc1ccc(C2(Cn3cncn3)CC(Br)CO2)c(Cl)c1 (centres undefined),outcome,[1],inactive
same,AC50,[2],95.2 µM (active)
OCc1ccco1,AC50,[1],28.5 µM (active)
same,outcome,[2],inactive
CC(C)c1cccc(C(C)C)c1O,AC50,[1],10.3 µM (active)
same,AC50,[2],84.6 µM (active)
Oc1ccc(-c2ccccc2)cc1,outcome,[7],inactive
CN(CCCC(=O)c1cccnc1)N=O,outcome,[7],inactive
CCC1(c2ccc(N)cc2)CCC(=O)NC1=O (centres undefined),AC50,[1],0.935 µM (active)
same,outcome,[7],inactive
Nc1ccc(-c2ccc(N)c(Cl)c2)cc1Cl,outcome,[7],inactive
O=[N+]([O-])c1ccc(O)c([N+](=O)[O-])c1,AC50,[3],4.96 µM (active)
same,outcome,[8],inactive
same,AC50,[9],31.1 µM (active)
same,outcome,[10],inactive
C[C@]12CC[C@H](O)CC1=CC[C@@H]1[C@@H]2CC[C@]2(C)C(=O)CC[C@@H]12,outcome,[7],inactive
c1cc[c]([Hg][c]2ccccc2)cc1,AC50,[7],24.7 µM (active)
CC1(C)CCC(Cc2ccc(Cl)cc2)C1(O)Cn1cncn1 (centres undefined),outcome,[1],inactive
same,AC50,[2],89 µM (active)
same,outcome,[7],inactive
CCOP(=S)(OCC)SCCS(=O)(=O)CC,outcome,[7],inactive
O=c1[nH]c(=O)[nH]c(=O)[nH]1,outcome,[3],inactive
C=C(C)C(=O)[O][Sn]([CH2]CCC)([CH2]CCC)[CH2]CCC,AC50,[3],0.0483 µM (active)
same,AC50,[8],0.494 µM (active)
same,AC50,[9],0.266 µM (active)
same,AC50,[10],0.441 µM (active)
C=CC(=O)N(C)C,outcome,[7],inactive
O=C(OC1CCCCC1)c1ccccc1C(=O)OC1CCCCC1,AC50,[7],28.6 µM (active)
O=C(Cc1ccccc1)c1ccccc1,outcome,[7],inactive
CC(=O)[O][Hg][c]1ccccc1,AC50,[3],0.066 µM (active)
same,AC50,[8],0.476 µM (active)
same,AC50,[9],0.287 µM (active)
same,AC50,[10],0.311 µM (active)
C[C@@H]1C[C@@H]([C@H](O)CC2CC(=O)NC(=O)C2)C(=O)[C@@H](C)C1,AC50,[3],6 µM (active)
same,AC50,[8],4.59 µM (active)
same,AC50,[9],0.92 µM (active)
same,AC50,[10],2.9 µM (active)
same,outcome,[7],inactive
CC(C)OC(=O)Nc1ccccc1,AC50,[7],2.64 µM (active)
ClC(Cl)=C(Cl)C(Cl)=C(Cl)Cl,outcome,[7],inactive
C[C@H]1CCCC(=O)CCC/C=C/c2cc(O)cc(O)c2C(=O)O1,AC50,[1],3.47 µM (active)
same,AC50,[2],89.2 µM (active)
same,AC50,[7],69.8 µM (active)
CCCCCCCCC(=O)NCc1ccc(O)c(OC)c1,outcome,[7],inactive
C[C@]12CCC(=O)C[C@@H]1CC[C@@H]1[C@@H]2CC[C@]2(C)[C@@H](O)CC[C@@H]12,AC50,[3],11.6 µM (active)
same,outcome,[7],inactive
CCN1CCC2(CC1)COc1cc3c(cc12)N(C(=O)c1ccc(-c2ccc(-c4nnc(C)o4)cc2C)cc1)CC3,AC50,[3],54 µM (active)
same,outcome,[3],inactive
same,AC50,[8],8.53 µM (active)
same,AC50,[9],3.56 µM (active)
same,AC50,[10],7.61 µM (active)
COc1cc(-c2ccc(N)c(OC)c2)ccc1N,AC50,[3],52.6 µM (active) and 79.3 µM (active)
same,outcome,[7],inactive
C(=NC1CCCCC1)=NC1CCCCC1,outcome,[7],inactive
Cn1sc(Cl)cc1=O,AC50,[3],14.9 µM (active)
same,outcome,[7],inactive
C1CCC(NC2CCCCC2)CC1,outcome,[7],inactive
CN(C)N=O,outcome,[3],inactive
ClCC(Cl)CCl,outcome,[3],inactive
same,outcome,[8],inactive
same,outcome,[9],inactive
same,outcome,[10],inactive
O=C1C2(Cl)C3(Cl)C4(Cl)C(Cl)(Cl)C5(Cl)C3(Cl)C1(Cl)C5(Cl)C24Cl (centres undefined),AC50,[3],3.4 µM (active)
Fc1ccc(C2(Cn3cncn3)OC2c2ccccc2Cl)cc1 (centres undefined),outcome,[7],inactive
